Reference: PubChem BioAssay (EPA / NIEHS)
Several values for one entry are separate records, joined by “and”; a condition that tells them apart may be missing. Equal entries are not always repeated. Where a structure was tested more than once in an assay, its records may differ in their call. Activity calls are given as the source filed them. Rule for the calls: active = hit-call score of the fitted dose curve at least 0.9, where 1 is the maximum; inactive = score below 0.9.

How the values were obtained:
[1] = read-out: Interferon-gamma inducible Protein 10 (IP10), CXCL10 (gene 3627); assay: BSK_BE3C_IP10: BioMAP Diversity Plus: BE3C Assay for Interferon-gamma inducible Protein 10 (IP10) Biomarker Activity (AID 2283034); conditions: primary human bronchial epithelial cells; actives raise or lower the signal
In short: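 BE3C cells (human bronchial epithelial, primary); 24 h exposure; ELISA for IP-10; DMSO-referenced bidirectional fit.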

[2] = read-out: Monokine induced gamma interferon (MIG), CXCL9 (gene 4283); assay: BSK_BE3C_MIG: BioMAP Diversity Plus: BE3C Assay for Monokine induced gamma interferon (MIG) Biomarker Activity (AID 2283035); conditions: primary human bronchial epithelial cells; actives raise or lower the signal
In short: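 ELISA quantified MIG after 24 h exposure of primary bronchial epithelial cultures, analysed in both directions relative to DMSO. Cytotoxicity tracked in parallel cultures by sulforhodamine B staining.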

[3] = read-out: Plasminogen activator inhibitor-1 (PAI1), SERPINE1 (gene 5054); assay: BSK_BE3C_PAI1: BioMAP Diversity Plus: BE3C Assay for Plasminogen activator inhibitor-1 (PAI1) Biomarker Activity (AID 2283037); conditions: primary human bronchial epithelial cells; actives raise or lower the signal
In short: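 In this multiplexed primary-cell system, bronchial epithelial cells receive test chemical and are sampled at 24 h. PAI-1 is read by ELISA, with DMSO serving as negative control for bidirectional fitting.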

[4] = read-out: urokinase plasminogen activator (uPA), PLAU (gene 5328); assay: BSK_BE3C_uPA: BioMAP Diversity Plus: BE3C Assay for urokinase plasminogen activator (uPA) Biomarker Activity (AID 2283038); conditions: primary human bronchial epithelial cells; actives raise or lower the signal
In short: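 Measured by ELISA: uPA from human primary bronchial epithelial cells 24 h after chemical treatment. Values derive from bidirectional curve fitting with DMSO serving as negative control. Total protein by SRB staining in parallel wells flagged overt cytotoxicity.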

[5] = read-out: Urokinase-type plasminogen activator receptor (uPAR), PLAUR (gene 5329); assay: BSK_BE3C_uPAR: BioMAP Diversity Plus: BE3C Assay for Urokinase-type plasminogen activator receptor (uPAR) Biomarker Activity (AID 2283039); conditions: primary human bronchial epithelial cells; actives raise or lower the signal
In short: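 Chemically treated human bronchial epithelial cells (lung primary) are assayed for uPAR by ELISA after 24 h, with data fitted in both directions using DMSO as negative control.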

[6] = read-out: Interleukin-6 (IL6), IL6 (gene 3569); assay: BSK_CASM3C_IL6: BioMAP Diversity Plus: CASM3C Assay for Interleukin-6 (IL6) Biomarker Activity for (AID 2283040); conditions: primary human coronary artery smooth muscle cells; actives raise or lower the signal
[7] = read-out: Tissue plasminogen activator (tPA), PLAT (gene 5327); assay: BSK_BE3C_tPA: BioMAP Diversity Plus: BE3C Assay for Tissue plasminogen activator (tPA) Biomarker Activity (AID 2283041); conditions: primary human bronchial epithelial cells; actives raise or lower the signal
In short: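 Using human lung primary bronchial epithelial cells, tPA was measured by ELISA 24 h after dosing; data fitted relative to DMSO.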

[8] = read-out: Interleukin-8 (IL8), CXCL8 (gene 3576); assay: BSK_CASM3C_IL8: BioMAP Diversity Plus: CASM3C Assay for Interleukin-8 (IL8) Biomarker Activity (AID 2283042); conditions: primary human coronary artery smooth muscle cells; actives raise or lower the signal;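 note: IL-8 protein level quantified by ELISA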
[9] = read-out: Macrophage colony-stimulating factor (MCSF), CSF1 (gene 1435); assay: BSK_CASM3C_MCSF: BioMAP Diversity Plus: CASM3C Assay for Macrophage colony-stimulating factor (MCSF) Biomarker Activity (AID 2283044); conditions: primary human coronary artery smooth muscle cells; actives raise or lower the signal;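 note: M-CSF protein amount quantified by ELISA after 24 h exposure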
[10] = read-out: Low-density lipoprotein receptor (LDLR), LDLR (gene 3949); assay: BSK_CASM3C_LDLR: BioMAP Diversity Plus: CASM3C Assay for Low-density lipoprotein receptor (LDLR) Biomarker Activity (AID 2283045); conditions: primary human coronary artery smooth muscle cells; actives raise or lower the signal;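 note: LDLR protein level on the cell surface quantified by ELISA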
[11] = read-out: Monocyte Chemoattractant Protein-1 (MCP1), CCL2 (gene 6347); assay: BSK_CASM3C_MCP1: BioMAP Diversity Plus: CASM3C Assay for Monocyte Chemoattractant Protein-1 (MCP1) Biomarker Activity (AID 2283046); conditions: primary human coronary artery smooth muscle cells; actives raise or lower the signal;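 note: MCP-1 level quantified by ELISA 24 h after dosing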
[12] = BSK_CASM3C_Proliferation: Cell Proliferation Assessment in the BioMAP Diversity Plus: CASM3C Assay (AID 2283047); conditions: primary human coronary artery smooth muscle cells;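 note: sulforhodamine B total protein stain as relative cell number at 560 nm; sub-confluent cells exposed 48 h before staining; fitted both ways against DMSO so gain or loss of cell number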
[13] = read-out: Monokine induced gamma interferon (MIG), CXCL9 (gene 4283); assay: BSK_CASM3C_MIG: BioMAP Diversity Plus: CASM3C Assay for Monokine induced gamma interferon (MIG) Biomarker Activity (AID 2283048); conditions: primary human coronary artery smooth muscle cells; actives raise or lower the signal;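 note: MIG protein level measured by ELISA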
[14] = read-out: serum amyloid A (SAA), SAA1 (gene 6288); assay: BSK_CASM3C_SAA: BioMAP Diversity Plus: CASM3C Assay for serum amyloid A (SAA) Biomarker Activity (AID 2283049); conditions: primary human coronary artery smooth muscle cells; actives raise or lower the signal;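 note: SAA protein level quantified by ELISA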
[15] = BSK_CASM3C_SRB: Viability Assessment in the BioMAP Diversity Plus: CASM3C Assay (AID 2283050); conditions: primary human coronary artery smooth muscle cells;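 note: total protein by SRB staining as cytotoxicity measure in parallel cultures; cells exposed to compound for 24 h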
[16] = read-out: Thrombomodulin, THBD (gene 7056); assay: BSK_CASM3C_Thrombomodulin: BioMAP Diversity Plus: CASM3C Assay for Thrombomodulin Biomarker Activity (AID 2283051); conditions: primary human coronary artery smooth muscle cells; actives raise or lower the signal;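 note: thrombomodulin protein level measured by ELISA 24 h after dosing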
[17] = read-out: Human Leukocyte Antigen - DR isotype (HLADR), HLA-DRA (gene 3122); assay: BSK_BE3C_HLADR: BioMAP Diversity Plus: BE3C Assay for Human Leukocyte Antigen - DR isotype (HLADR) Biomarker Activity (AID 2283032); conditions: primary human bronchial epithelial cells; actives raise or lower the signal
In short: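 BioMAP BE3C format: human bronchial epithelium, 24 h compound treatment, ELISA detection of HLA-DR, with bidirectional analysis relative to DMSO.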

[18] = read-out: Vascular cell adhesion molecule 1 (VCAM1), VCAM1 (gene 7412); assay: BSK_4H_VCAM1: BioMAP Diversity Plus: 4H Assay for Vascular cell adhesion molecule 1 (VCAM1) Biomarker Activity (AID 2283033); conditions: primary human endothelial cells (HUVEC); actives raise or lower the signal
In short: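 In this human endothelial (HUVEC) system, biomarker ELISA was run 24 h after compound addition, and total protein in parallel wells was assessed by SRB at 560 nm; DMSO served as negative control.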

[19] = read-out: Transforming growth factor beta 1 (TGFb1), TGFB1 (gene 7040); assay: BSK_BE3C_TGFb1: BioMAP Diversity Plus: BE3C Assay for Transforming growth factor beta 1 (TGFb1) Biomarker Activity (AID 2283036); conditions: primary human bronchial epithelial cells; actives raise or lower the signal
In short: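 TGF-b1 measured via ELISA, 24 h after chemical dosing of human bronchial epithelial cells (BE3C). Overt cytotoxicity assessed in parallel by SRB (0.1%, TCA-fixed, 560 nm); analysis bidirectional relative to DMSO.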

[20] = read-out: Human Leukocyte Antigen - DR isotype (HLADR), HLA-DRA (gene 3122); assay: BSK_CASM3C_HLADR: BioMAP Diversity Plus: CASM3C Assay for Human Leukocyte Antigen - DR isotype (HLADR) Biomarker Activity (AID 2283043); conditions: primary human coronary artery smooth muscle cells; actives raise or lower the signal;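 note: cell-surface HLA-DR protein level quantified by ELISA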

Measured: AC50

FC(F)(I)C(F)(F)C(F)(F)C(F)(F)C(F)(F)C(F)(F)I
inactive: [7] | [16]
active: [1] 18.4 µM and 16.9 µM and 45.2 µM | [2] 45.1 µM [middle of 5 runs] | [3] 24.9 µM [middle of 5 runs] | [4] 40.3 µM [middle of 5 runs] | [5] 43.5 µM [middle of 5 runs] | [6] 35.9 µM [middle of 5 runs] | [8] 30 µM [middle of 5 runs] | [9] 25.9 µM [middle of 5 runs] | [10] 22 µM [middle of 5 runs] | [11] 21.6 µM [middle of 5 runs] | [12] 13.6 µM [middle of 5 runs] | [13] 29.7 µM [middle of 5 runs] | [14] 17 µM [middle of 5 runs] | [15] 23.3 µM [middle of 5 runs] | [16] 17.8 µM and 50.8 µM and 7.99 µM

c1ccc2cc3c(ccc4ccccc43)cc2c1
inactive: [17] | [18] | [1] | [2] | [19] | [4] | [5] | [6] | [7] | [8] | [20] | [9] | [10] | [11] | [13] | [14] | [15]
active: [3] 3.97 µM | [12] 3.12 µM | [16] 2.24 µM

CCc1ccc(CCOc2ccc(CC3SC(=O)NC3=O)cc2)nc1 (configuration not stated)
inactive: [17] | [18] | [1] | [2] | [19] | [3] | [4] | [5] | [6] | [7] | [8] | [20] | [9] | [10] | [11] | [12] | [13] | [14] | [15] | [16]

CC1=C(/C=C/C(C)=C/C=C/C(C)=C/C(=O)O)C(C)(C)CCC1
active: [17] 20 µM | [18] 26.3 µM | [1] 20 µM | [6] 2.7 µM | [20] 26.3 µM | [12] 20 µM | [16] 8.15 µM
inactive: [2] | [19] | [3] | [4] | [5] | [7] | [8] | [9] | [10] | [11] | [13] | [14]

COc1ccc([N+](=O)[O-])cc1N
inactive: [17] | [1] | [2] | [19] | [3] | [4] | [5] | [6] | [7] | [8] | [20] | [9] | [10] | [11] | [12] | [13] | [14] | [15] | [16]

O=C(O)Cc1cc(I)c(Oc2cc(I)c(O)c(I)c2)c(I)c1
inactive: [8] | [20] | [9] | [10] | [11] | [12] | [13] | [14] | [15] | [16]
active: [17] 5.22 µM | [18] 19.5 µM | [1] 2.73 µM | [2] 9.13 µM | [19] 8.3 µM | [3] 4.21 µM | [5] 10.4 µM | [6] 21.7 µM | [7] 4.84 µM

C#C[C@]1(O)CC[C@H]2[C@@H]3CCC4=CC(=O)CC[C@@H]4[C@H]3CC[C@@]21C
inactive: [17] | [18] | [1] | [2] | [19] | [3] | [4] | [5] | [6] | [7] | [8] | [20] | [9] | [10] | [11] | [13] | [14] | [15] | [16]

CC[C@H](c1ccc(O)cc1)[C@@H](CC)c1ccc(O)cc1
active: [17] 19.1 µM | [18] 30.7 µM | [1] 20.1 µM | [2] 34.5 µM | [19] 27.9 µM | [3] 22.9 µM | [4] 37.2 µM | [5] 37.8 µM | [7] 27.5 µM | [12] 20 µM
inactive: [6] | [8] | [20] | [9] | [10] | [11] | [13] | [14] | [15] | [16]

CCCCC(CC)COC(=O)CCCCC(=O)OCC(CC)CCCC (configuration not stated)
inactive: [17] | [18] | [1] | [2] | [19] | [3] | [4] | [5] | [6] | [7] | [8] | [20] | [9] | [10] | [11] | [12] | [13] | [14] | [15] | [16]

c1ccc2c(c1)Cc1ccccc1-2
inactive: [17] | [18] | [1] | [2] | [19] | [3] | [4] | [6] | [7] | [8] | [20] | [9] | [10] | [11] | [12] | [13] | [14] | [15] | [16]

Cc1oc(-c2ccccc2)nc1CCOc1ccc(C[C@H](Nc2ccccc2C(=O)c2ccccc2)C(=O)O)cc1
active: [17] 3.01 µM | [18] 33.5 µM | [1] 2.55 µM | [2] 4.79 µM | [19] 5.06 µM | [3] 5.29 µM | [4] 1.8 µM | [5] 3.63 µM | [6] 29.9 µM | [20] 34.6 µM | [9] 30.8 µM | [10] 4.87 µM | [11] 32.4 µM | [12] 31.8 µM | [15] 32.3 µM
inactive: [7] | [8] | [13] | [14] | [16]
